Screening data as filed in PubChem.
The list is not random: actives were taken first. Their share in the collection is about 17%.
HT1080 IDH1KD tx = qHTS for induction of synthetic lethality in tumor cells producing 2HG: qHTS for the HT-1080-IDH1KD cell line | HT-1080 IDH1 knockdown viability, ATP luminescence, 48 h | Potency, µM (titrated, usually from 46.1 µM), most hits filed as cytotoxic | hit rate 2% among 360,000
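IDH1KD HT-1080 cells, 750/well, RPMI + 5% FBS; compound pinned after 2 h settling; 48 h, 37 °C; CellTiter-Glo luminescence; % activity normalised to DMSO and no-cell wells; curves fitted, classed by r2 and efficacy.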
TDP1 cell CPT = qHTS for Inhibitors of human tyrosyl-DNA phosphodiesterase 1 (TDP1): qHTS in cells in presence of CPT. Potency, µM (highest dose often 46.2 µM), usual class: inhibitors. AID 686979, 2013. hit rate 12% among 420,000. chicken DT40 Tdp1-/-;hTDP1 cells + 20 nM CPT, ATP luminescence, 48 h; also: nearly all actives have a fitted effect of over 55% in size
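Chicken DT40 Tdp1-/- cells stably complemented with human TDP1 were seeded at 400 cells/well in medium containing 20 nM camptothecin, exposed to pin-transferred compounds, and grown at 37 °C for at least 48 hr. Viability was read as ATP luminescence.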
HepG2 tox-1 = qHTS for Inhibitors of TGF-b: Cytotox Counterscreen; hit rate 0.76% among 410,000; HepG2 CAGA-GFP viability, ATP luminescence, 18 h; AID 588856, 2011; Potency, µM (highest dose often 46.1 µM), hits mostly cytotoxic
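CellTiter-Glo luminescence gave cytotoxicity after 18 hours at 37 degrees C. The cells were HepG2 CAGA-GFP in 1% FBS DMEM, stimulated with 500 pg/mL TGF-beta after compound addition. %Activity was normalised to no-cell wells (complete cell-killing) and DMSO (no toxicity), and curves were fitted and classified.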
DT40 TDP1 no CPT = qHTS for Inhibitors of human tyrosyl-DNA phosphodiesterase 1 (TDP1): qHTS in cells in absence of CPT; DT40 Tdp1-/- hTDP1 cells, no CPT, ATP luminescence, 48 h; Potency, µM (top dose mostly 46.2 µM), most hits filed as inhibitors; hit rate 15% among 420,000; also: nearly all actives have a fitted effect of over 55% in size
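Seeded 400 DT40-hTDP1 cells/well (vehicle DMSO, no 20 nM CPT); pinned compounds; ≥48 hr at 37 °C; CellTiter-Glo luminescence as viability measure.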
TGFb inhibitor = qHTS for Inhibitors of TGF-b | HepG2 CAGA-GFP TGF-b/SMAD3 reporter, GFP fluorescence, 18 h; TGF-beta stimulated, 500 pg/mL final | Potency, µM (titrated, usually from 46.1 µM), usual class: inhibitors | hit rate 1.2% among 410,000 | AID 588855, 2011; also: nearly all actives have a fitted effect of over 65% in size
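Per well, imaged GFP fluorescence of HEPG2 CAGA-GFP cells gives the signal; cells get compound, then TGF-beta (500 pg/mL final), 18 h at 37 degrees C; %Activity versus -TGF-beta and +DMSO controls.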
HT1080-NT tox = qHTS for induction of synthetic lethality in tumor cells producing 2HG: qHTS for the HT-1080-NT fibrosarcoma cell line; Potency, µM (top dose mostly 46.1 µM), most hits filed as cytotoxic; HT-1080-NT fibrosarcoma viability, CellTiter-Glo ATP luminescence, 48 h; hit rate 1.6% among 360,000;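 also: NT is the 2HG producing partner of a matched IDH1 knockdown line; nearly all actives have a fitted effect of over 55% in size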
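HT-1080-NT fibrosarcoma cells (2HG-overproducing), 750 cells/well in RPMI with 5% FBS, dosed after 2 h and incubated 48 h at 37C. CellTiter-Glo luminescence normalized to DMSO and no-cell wells; concentration-response curves fitted and classed.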
TGFb confirm = qHTS for Inhibitors of TGF-b: Confirmation of Cherry Picks. shares compounds with TGFb inhibitor. HepG2 CAGA-GFP TGF-b reporter, GFP fluorescence, 18 h; cells stimulated with TGF-beta, 500 pg/mL. Potency, µM (titrated, usually from 46.1 µM), actives largely listed as inhibitors. hit rate 63% among 1,600. AID 720534, 2013; also: nearly all actives have a fitted effect of over 65% in size
HepG2 tox-2 = qHTS for Inhibitors of TGF-b: Cytotox Counterscreen for Cherry Picks. hit rate 27% among 1,600. HepG2 CAGA-GFP viability, ATP luminescence, 18 h; cells stimulated with TGF-beta, 500 pg/mL. shares compounds with TGFb inhibitor. Potency, µM (top dose mostly 46.1 µM), usual class: inhibitors; also: nearly all actives have a fitted effect of over 70% in size
CCL64 TGFb inh = qHTS for Inhibitors of TGF-b: CCL64 Cells Orthogonal Assay for Cherry Picks | shares compounds with TGFb inhibitor | CCL64 CAGA-GFP reporter, TGF-b stimulated, GFP fluorescence, 18 h | Potency, µM (series often up to 46.1 µM), most hits filed as inhibitors | hit rate 41% among 1,600 | AID 720536, 2013; also: nearly all actives have a fitted effect of over 65% in size
TGFb COP inh = qHTS for Inhibitors of TGF-b: Hit Validation in HepG2 Cells using COP promoter. HepG2 COP-GFP TGF-b reporter, GFP fluorescence, 18 h; cells stimulated by added recombinant TGF-beta. Potency, µM (doses to about 46.1 µM), most hits filed as inhibitors. shares compounds with TGFb inhibitor. hit rate 3% among 1,600; also: nearly all actives have a fitted effect of over 70% in size
Of the large screens only hits and unclear results are named; the others gave an inactive call (follow-up assays come after a bar, where shown). Calls follow the shape of the dose curve; as a rule, active = well fitted curve in the direction sought with a large enough effect; inconclusive = small, poorly fitted or top-dose-only effect, or another doubt; inactive = no such curve, though single readings can be large; an effect the other way counts as inactive or inconclusive.

O=C1CC(c2ccccc2)Cc2nc(N3CCc4ccccc4C3)ncc21 (stereo unspecified)	TDP1 cell CPT inconclusive, DT40 TDP1 no CPT inconclusive
COc1ccc(C2C(C(C)=O)=C(C)N=c3s/c(=C\c4ccc5c(c4)OCO5)c(=O)n32)c(OC)c1 (stereo unspecified)	DT40 TDP1 no CPT inconclusive
CCOC(=O)c1c(C)[nH]c(C(=O)OCC(=O)NCCc2ccc(OCC)c(OCC)c2)c1C	HT1080 IDH1KD tx inconclusive, TDP1 cell CPT 6.51µM, DT40 TDP1 no CPT 5.17µM, TGFb inhibitor inconclusive | TGFb confirm inconclusive | HepG2 tox-2 inconclusive | CCL64 TGFb inh inactive | TGFb COP inh inactive
CCOCc1cn(CC(=O)c2ccc(Cl)cc2)c(C)nc1=N	none
O=C(Cc1ccc(Cl)cc1)NC1CCCCCC1	none
OCC1OC(n2cnc3c(NCc4ccccc4O)ncnc32)C(O)C1O (stereo unspecified)	HT1080 IDH1KD tx 9.2µM, TDP1 cell CPT 1.3µM, DT40 TDP1 no CPT 1.46µM, TGFb inhibitor 1.78µM, HT1080-NT tox 13µM | TGFb confirm 1.16µM | HepG2 tox-2 4.11µM | CCL64 TGFb inh inconclusive | TGFb COP inh inactive
OCC1OC(n2ccc3c(NO)ncnc32)C(O)C1O (stereo unspecified)	HT1080 IDH1KD tx 0.411µM, TDP1 cell CPT 0.146µM, HepG2 tox-1 0.501µM, DT40 TDP1 no CPT 0.146µM, TGFb inhibitor 0.282µM, HT1080-NT tox 1.64µM | TGFb confirm 1.16µM | HepG2 tox-2 0.581µM | CCL64 TGFb inh 1.3µM | TGFb COP inh inactive
CCc1nc(N)nc(N)c1-c1ccc(N(C)Cc2ccccc2)c([N+](=O)[O-])c1	HT1080 IDH1KD tx 0.65µM, TDP1 cell CPT 4.6µM, DT40 TDP1 no CPT 0.65µM, TGFb inhibitor 0.71µM, HT1080-NT tox inconclusive | TGFb confirm inconclusive | HepG2 tox-2 0.29µM | CCL64 TGFb inh 29µM | TGFb COP inh inactive
O=C(NCC(=O)N1CCN(C(c2ccccc2)c2ccccc2)CC1)c1ccc(Br)o1	TDP1 cell CPT inconclusive, DT40 TDP1 no CPT inconclusive
Cn1cc([N+](=O)[O-])c(C(=O)Nc2ccc3nc(-c4ccccc4)[nH]c3c2)n1	HT1080 IDH1KD tx inconclusive, TDP1 cell CPT inconclusive, DT40 TDP1 no CPT 18.4µM, TGFb inhibitor 7.94µM, HT1080-NT tox inconclusive | TGFb confirm 6.51µM | HepG2 tox-2 inconclusive | CCL64 TGFb inh inactive | TGFb COP inh inactive
